Here are results for 122 compounds from PubChem BioAssay AID492952 (Southern Research Specialized Biocontainment Screening …, 2010).

Screen size: about 2,300 compounds; about 1,500 (65%) were called active. No rule for the calls is given here. The set was probably picked from earlier hits. The list shows a part of the results. Entries with a potency or affinity are not part of this list.

This experiment is described as follows: replicating M. tuberculosis growth inhibition, dose response, non-replicating M. tuberculosis project, H37Rv (AID 492952).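 Also: Mycobacterium tuberculosis grown in culture; growth inhibition read after a week of incubation.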 As to conditions: series mostly up to 50 µM.
With `CC(C)(C)NCc1cc(Br)ccc1OC1CCCC1`, the compound was classed as inactive.

For the compound `COc1ccc(-n2c3c(cc(C(=O)NNc4ccccc4)c2=O)C(=O)CC(C)(C)C3)cc1`, the compound was called inactive.

For `Clc1ccccc1OCc1nnc(-c2ccccc2)o1`, the outcome was inactive.

With `c1ccc(Cc2nnc(-c3ccccc3)o2)cc1`, the compound was classed as inactive.

For the compound `O=C1NC(=S)S/C1=C\c1ccc(SCc2ccco2)o1`, the compound was classed as inactive.

Regarding `COc1ccc(OCCCC(=O)Nc2ccc(N3CCOCC3)cc2)cc1`, the compound was called inactive.

As for `CN(CC(=O)Nc1ccc(Cl)cc1)C1CCCCC1`, the call was inactive.

As for `Cc1ccc(C(=O)C=CNNC(=O)c2ccccc2)cc1`, the outcome was inactive.

Take `O=C(C1CCN(C2CC(=O)N(Cc3ccccc3)C2=O)CC1)N1CCCCCC1` (configuration not stated): the compound was classed as inactive.

For the compound `CC(C)CN(Cc1c(O)ccc2ccccc12)CC(C)C`, the outcome was inactive.

For `CCOc1ccc(NC(=O)CCNC(=O)c2ccc(Br)cc2)cc1`, the compound was classed as inactive.

With `O=C(NCCSc1ccccc1)c1ccc(Br)cc1`, the result was inactive.

For `COc1ccc(C(=O)C=CNNC(=O)c2ccc(Cl)cc2)cc1`, the compound was called inactive.

For the compound `COc1ccccc1CCNC(=O)c1ccc(C)o1`, the compound was called inactive.

Take `O=C(Oc1cccc2cccnc12)c1cccc(-n2cnnn2)c1`: the compound was called inactive.

`Cc1ccc(C2=N/C(=C\c3cccnc3)C(=O)O2)cc1`: the compound was classed as inactive.

For `Cc1cccc(C2=N/C(=C\c3cccnc3)C(=O)O2)c1`, the call was inactive.

For `CN(CCOCCOc1ccc(F)cc1)Cc1ccccc1`, the call was inactive.

Consider `CN(CCCCOc1ccc(F)cc1)Cc1ccccc1`, for which the outcome was inactive.

Take `O=C1CC(N2CCN(c3ccccc3)CC2)C(=O)N1CCc1ccccc1` (configuration not stated): the compound was called inactive.

On to `CC(NC(=O)COc1ccccc1F)C1CC2CCC1C2` (configuration not stated), for which the outcome was inactive.

For `O=C(COc1ccccc1)NC1CCCCC1`, the compound was classed as inactive.

For the compound `O=C(NCCC1=CCCCC1)c1coc(=O)c(Br)c1`, the compound was classed as inactive.

Take `COc1cc(/C=N/Nc2cccc3cccnc23)cc(OC)c1O`: the compound was called inactive.

For the compound `COc1ccc(N2CCN(CC(=O)NC(=O)NC(C)(C)C)CC2)cc1`, the compound was classed as inactive.

`COc1ccc(OCC(=O)Nc2ccc(N3CCN(C(=O)c4ccco4)CC3)cc2)cc1`: the outcome was inactive.

For the compound `CN(C)Cc1ccccc1Sc1ccc(Br)cc1`, the compound was called inactive.

Take `CC1CCCN(CCCOc2ccc([N+](=O)[O-])cc2)C1` (configuration not stated): the call was inactive.

With `O=C1c2ccccc2C(=O)N1CCOc1ccc(F)cc1`, the result was inactive.

In the case of `COc1ccc(N=Cc2nc(-c3ccccc3)oc2OC(C)=O)cc1`, the outcome was inactive.

`COc1ccccc1N=Cc1nc(-c2ccccc2)oc1OC(C)=O`: the outcome was inactive.

Regarding `CC1(C)CC(=O)C2=C(C1)OC(N)=C([N+](=O)[O-])C2c1ccc(C#N)s1` (configuration not stated), the call was inactive.

As for `C/C(=N\NC(=O)COc1cccc(C)c1)c1ccc2ccccc2c1O`, the result was inactive.

In the case of `Cc1ccc(N2C(=O)CC(Sc3nccc(C)n3)C2=O)cc1` (configuration not stated), the outcome was inactive.

`CCOC(=O)N1CCC(NC(=O)C2CCN(c3nc(-c4ccc(OC)cc4)no3)CC2)CC1`: the outcome was inactive.

Consider `O=C(CCC1CCCC1)NCc1ccccn1`, for which the compound was called inactive.

For `COc1cccc(CC2(CO)CCCN(Cc3sc(N4CCCC4)nc3Cl)C2)c1` (configuration not stated), the outcome was inactive.

For `COc1cccc(C(=O)C2CCCN(CC3=Cc4cc(OC)ccc4OC3)C2)c1` (configuration not stated), the result was inactive.

Consider `CN1C(=O)CC(Sc2ccccc2C(=O)O)C1=O` (configuration not stated), for which the compound was called inactive.

As to `C/C(=C\C(=O)c1ccc(Br)cc1)NNC(=O)c1ccccc1`, the compound was classed as inactive.

`CC(C)=CC1C(C(=O)Nc2ccc(Br)cn2)C1(C)C` (configuration not stated): the outcome was inactive.

With `Cn1[nH]c(-c2ccccc2)c(/C=N/O)c1=O`, the result was inactive.

Regarding `CCOc1ccc(NCC(=O)c2ccc(C)cc2)cc1`, the compound was called inactive.

As for `COc1ccc(C(O)CNc2ccc(C)cc2)cc1` (configuration not stated), the call was inactive.

For the compound `CCOc1ccc(NC(=O)Cn2sc3nc(C)cc(C)c3c2=O)cc1`, the outcome was inactive.

For `O=C1CCC(=O)N1CNc1ccc(Oc2ccccc2)cc1`, the compound was called inactive.

For the compound `CCOC(=O)CCSc1n[nH]c(=S)s1`, the call was inactive.

For the compound `CC(=O)N1CCN(C(=O)CC2OC(=O)c3ccccc32)CC1` (configuration not stated), the compound was classed as inactive.

On to `CCn1ccc(C(=O)Nc2cccc(Cl)c2)n1`, for which the compound was classed as inactive.

For the compound `O=C(O)c1ccc(NCc2ccc(Br)cc2)cc1`, the call was inactive.

Turning to `O=C(COc1ccc(Br)cc1)N/N=C1/SCC(=O)N1Cc1ccco1`, the compound was classed as inactive.

As for `O=C(COc1ccccc1)Nc1ccc(Cl)cn1`, the outcome was inactive.

On to `O=C(COC(=O)CC1CCCC1)Nc1ccc(Cl)cn1`, for which the compound was classed as inactive.

In the case of `COc1ccccc1C(=O)OCC(=O)Nc1ccc(Cl)cn1`, the compound was called inactive.

As for `COc1ccc(CC(=O)OCC(=O)Nc2ccc(Br)cc2)cc1`, the call was inactive.

With `Cc1ccc(OCC(=O)Nc2ccc([N+](=O)[O-])cc2)cc1`, the outcome was inactive.

For `O=C(CCC1CCCC1)Nc1ccc(Br)cn1`, the compound was classed as inactive.

Consider `O=C(OCC#CCSc1nnc(-c2ccncc2)o1)c1cccs1`, for which the call was inactive.

As to `OC(C#CCN1CCOCC1)c1cccs1` (configuration not stated), the result was inactive.

On to `O=C(NCc1cccs1)c1ccc([N+](=O)[O-])cc1`, for which the compound was classed as inactive.

As to `Nc1ccc(C(=O)N/N=C\C=C\c2ccc([N+](=O)[O-])cc2)cc1`, the result was inactive.

In the case of `CCOC(=O)c1csc(NC(=O)COc2ccc(Cl)cc2Cl)n1`, the result was inactive.

`O=C(N/N=C/c1cc(Br)ccc1O)c1ccccc1Cl`: the result was inactive.

As for `O=C1NC(Cc2c[nH]c3ccccc23)C(=O)N1CCOc1ccccc1` (configuration not stated), the compound was called inactive.

Turning to `Cc1cc(Cl)ccc1N(CC(=O)NCc1ccccc1)S(C)(=O)=O`, the outcome was inactive.

In the case of `O=C(NCc1ccc(Cl)cc1)c1n[nH]c([N+](=O)[O-])c1Cl`, the outcome was inactive.

On to `COC(=O)COc1ccc(S(=O)(=O)NCc2ccc3c(c2)OCO3)cc1`, for which the call was inactive.

Regarding `Fc1ccc(-c2nnc(CSc3nnc(-c4cccs4)o3)o2)cc1`, the result was inactive.

Regarding `c1ccc(-c2nnc(SCc3cn4ccsc4n3)o2)cc1`, the call was inactive.

Consider `CCn1cc(C(=O)NC(C)C23CC4CC(CC(C4)C2)C3)cn1` (configuration not stated), for which the outcome was inactive.

Turning to `CN(C)CCC(=O)N1c2ccccc2Sc2ccc(Cl)cc21`, the compound was called inactive.

In the case of `CCOC(=O)Nc1ccc2c(c1)N(C(=O)CCCl)c1ccccc1[S@]2=O`, the outcome was inactive.

Turning to `O=Cc1coc2ccc3ccccc3c2c1=O`, the call was inactive.

`Cc1ccc(C)c(NC(=O)COC(=O)c2cc3ccccc3oc2=O)c1`: the call was inactive.

Regarding `CCOc1ccccc1OC(=O)c1cc2ccccc2oc1=O`, the outcome was inactive.

For `CC1(c2nnc(Cc3ccccc3)o2)CC(c2ccccc2[N+](=O)[O-])=NO1` (configuration not stated), the call was inactive.

For the compound `C/C(=N\O)c1cc(Cl)ccc1O`, the outcome was inactive.

On to `CC(C)=CCN1CCN(Cc2cn(C(C)C)c3ccccc23)CC1CCO` (configuration not stated), for which the call was inactive.

Regarding `O=[N+]([O-])c1ccc(N2CCCCCC2)c2nonc12`, the compound was called inactive.

For the compound `CCOc1ccc(-c2ccc(C=O)o2)c([N+](=O)[O-])c1`, the compound was called inactive.

Turning to `CC(C)N1CCc2c(sc(NC(=O)CCS(=O)(=O)c3ccccc3)c2C#N)C1`, the compound was called inactive.

On to `N=C1/C(=C\c2coc3ccccc3c2=O)C(=O)N=C2SC=CN12`, for which the outcome was inactive.

Regarding `CSC1=NSC2=NC(=O)/C(=C\c3cccs3)C(=N)N12`, the outcome was inactive.

Consider `c1cncc(-c2noc(CC3CCCCC3)n2)c1`, for which the result was inactive.

In the case of `COc1ccc(C(=O)CC(=O)C(=O)NCCc2cccc(C)c2)cc1`, the outcome was inactive.

On to `O=C(CCSc1ccc(Cl)cc1)Nc1cccnc1`, for which the call was inactive.

For `CC[n+]1c(/C=C(\C)Nc2ccccc2)sc2ccccc21`, the outcome was inactive.

With `Cc1nnc(C)n1/N=C/c1cc(Br)cc(Br)c1O`, the compound was called inactive.

Turning to `COc1cc(C2C3=C(CC(C)(C)CC3=O)OC(N)=C2[N+](=O)[O-])ccc1O` (configuration not stated), the result was inactive.

`CCOC(=O)CC(NS(=O)(=O)Cc1ccccc1)c1ccc(C)cc1` (configuration not stated): the compound was classed as inactive.

On to `COc1cccc(NC(=O)c2ccc(C(=O)c3ccccc3)o2)c1`, for which the outcome was inactive.

On to `COc1ccc(NC(=O)c2nc3ccccc3s2)cc1`, for which the compound was classed as inactive.

`CCOc1ccc(NC(=O)c2nnn(CC(=O)Nc3ccccc3OC)c2N)cc1`: the compound was classed as inactive.

As to `COC(=O)COc1ccc(S(=O)(=O)N2CCN(c3ccccc3F)CC2)cc1`, the call was inactive.

On to `O=S(=O)(c1ccc(OCC2CO2)cc1)c1ccc(OCC2CO2)cc1` (configuration not stated), for which the result was inactive.

For `Cc1ccc(CC(=O)N2CCN(c3ccc([N+](=O)[O-])cc3)CC2)cc1`, the outcome was inactive.

`O=C(NNC(=O)c1cccs1)c1ccc(Br)o1`: the compound was classed as inactive.

For the compound `O=C(Nc1ccc(N2CCN(C(=O)c3ccco3)CC2)c(Cl)c1)c1cccs1`, the compound was classed as inactive.

For the compound `O=C(c1cccs1)N1CCN(c2ccc(Cl)cc2)CC1`, the compound was called inactive.

With `Cc1nc2ccc(OC(=O)c3ccccc3)cc2s1`, the compound was classed as inactive.

As to `Cc1ccc(-c2nnc(-c3ccccc3)o2)cc1`, the compound was called inactive.

As to `O=C(COC(=O)CCC(=O)c1ccc(F)cc1)Nc1ccc(F)cc1F`, the compound was called inactive.

As for `O=C(NNC(=O)c1ncc(Cl)c(Cl)c1Cl)c1ccc(F)cc1`, the call was inactive.

Turning to `O=C1c2ccccc2CC1Sc1nnc(-c2ccncc2)o1` (configuration not stated), the compound was called inactive.

Turning to `CCOc1ccccc1NC(=O)COn1nnc2ccc(Cl)cc21`, the call was inactive.

Consider `O=C(Nc1ccc(Cl)cc1Cl)c1cccc(N2C(=O)C=CC2=O)c1`, for which the result was inactive.

For the compound `C/C(=N\NC(=O)c1cccc(Cl)c1)C1C(=O)c2ccccc2C1=O`, the result was inactive.

In the case of `O=S(=O)(CCN1CCN(c2ccccn2)CC1)c1ccc(Cl)cc1Cl`, the compound was classed as inactive.

For `CC(=O)c1ccc(-c2nnc(CCC(=O)N(C)Cc3cccc4cnccc34)o2)s1`, the outcome was inactive.

On to `O=C(COc1cccc2ccccc12)Nc1ccc(Cl)cc1C(=O)O`, for which the compound was called inactive.

As for `CCOC(=O)c1csc(COc2ccccc2Cl)n1`, the result was inactive.

As for `CCOc1cccc2cc(C(=O)NC(C)c3ccccc3)c(=N)oc12` (configuration not stated), the call was inactive.

With `O=C(Nc1nccs1)c1ccc(COc2ccc(Cl)cc2)o1`, the outcome was inactive.

For `N=c1oc2ccc(Cl)cc2cc1C(=O)NC1CCCCCC1`, the outcome was inactive.

With `CCOC(=O)C(=O)Cc1nc2ccccc2s1`, the compound was called inactive.

Take `CCOC(=O)NC(=O)COC(=O)CCCSc1nc2ccccc2s1`: the outcome was inactive.

`CCNC(=O)NC(=O)C(C)OC(=O)CCCSc1nc2ccccc2s1` (configuration not stated): the compound was called inactive.

Turning to `CC(C)CNc1nc(=S)nc(N(C)C)[nH]1`, the result was inactive.

Take `COc1ccc(S(=O)(=O)NCc2ccc3c(c2)cc(C)n3C)cc1`: the compound was classed as inactive.

On to `COc1ccc2cc(C(=O)NCc3ccccc3CN3CCCC3)ccc2c1`, for which the compound was classed as inactive.

On to `CCOC(=O)c1c(-c2ccccc2)csc1NC(=O)CCN1CCOCC1`, for which the result was inactive.

With `CC(NC(=O)OCc1ccccc1)c1ccccc1` (configuration not stated), the result was inactive.
